In all, about 69,000 compounds went through this assay and about 8,600 (12%) showed an effect of 50% or more. Shown is part of a subset that was picked to be rich in strong results.

This experiment deals with Plasmodium berghei. The experiment is described as follows: Screen against P. berghei liver stage (PbLuc), transformed with Luciferase, at 10uM. Format: functional, HepG2. Particulars: tested at 10 uM.
Turning to `Cc1cnn(CC2CN(c3cnc4ccccc4n3)CCO2)c1` (configuration not stated), the INHIBITION was 16.2%. As for `COCC(=O)N1CCC2(CC1)COC(COCc1ccccn1)C2` (configuration not stated), the INHIBITION turned out to be 33%. As for `Cc1cc(Nc2cnccn2)cc(C2CCCNC2)n1` (configuration not stated), the INHIBITION is recorded as 19.5%. Consider `CNS(=O)(=O)c1cccc(C(C)NCc2ccc(C)c(C)c2)c1` (configuration not stated), for which the INHIBITION is reported as 62.8%. As to `CCOC(=O)[C@H]1CNC[C@H]1C(=O)OCC`, the INHIBITION worked out at 22%. Turning to `CCN1CCC[C@@H]1CNC(=O)c1cc(COc2ccccc2)[nH]n1`, the INHIBITION is 33.4%. As to `CC(C)n1nc2c(cc1=O)CN(c1ncnc3sccc13)CC2`, the INHIBITION was 88.5%. With `Cc1ncc2c(n1)CN(CC(=O)Nc1nccs1)CC2` the figure was 1.78%; with `Cc1ccc(-c2cc(C3=NC(=CN4CCN(C)CC4)NO3)[nH]n2)cc1`, 41.8%; with `O=C1CC2(CCN(Cc3ccc4cccc(O)c4n3)CC2)CN1`, 58.6%. For `CO[C@H]1CC[C@H]2[C@H]1OCCN2C(=O)c1nn(C)c2ccccc12`, the INHIBITION is on record as 47.4%. The same measure for `O=C1COc2cc(S(=O)(=O)NCCC3=CCCCC3)c(Cl)cc2N1`: 48.4%; for `CC(C)N(C)Cc1cncc2c1CCN(C(=O)c1cccc(C#N)c1)C2`: 12.7%; for `O=S(=O)(Cc1ccc(F)cc1F)NCCOc1cccnc1`: 46.1%. The same measure for `Cc1ccc(N2CCCC(c3[nH]ncc3-c3ccccc3)C2)nn1` (configuration not stated): 56.2%; for `COCCNC(=O)c1ccnn1-c1ccc2ccccn12`: 39.3%. As for `CC1CN(C)CCN1Cc1cccc(C(=O)NCc2ccco2)c1` (configuration not stated), the INHIBITION is -5.9%.

Regarding `O=S(=O)(c1cccs1)N1CCCC2(COCCN(c3cccnc3)C2)C1` (configuration not stated), the INHIBITION is 82.3%. Regarding `CCNC(=O)C1(Cc2ccc(-c3ccccc3)cc2)CCCNC1` (configuration not stated), the INHIBITION stood at -0.232%. With `Cc1cc(C)n(CCC(=O)N2CCC(Nc3cccnn3)CC2)n1` the figure was -16.75%; with `COCC(=O)N1CC[C@H]2C[C@H](C)O[C@@H]2C1`, 38.1%; with `Cc1ccc(C(O)CN(C)Cc2cnn(C)c2)cc1C` (configuration not stated), 28.7%. The same measure for `COc1ccc(Br)cc1CN(C)C(C)c1nc(C)no1` (configuration not stated): 4.82%; for `CN(C)CCOCC1CN(CC2CCOCC2)Cc2nnn(C)c21` (configuration not stated): 13%. With `COCCOCC(=O)Nc1ccnn1-c1ccc(Cl)cc1`, the INHIBITION is listed as 54.6%.

For `OCCc1ccccc1-n1ccnc1-c1cn(C2CCNCC2)nn1`, the INHIBITION is 51.2%. The same measure for `Cn1ccnc1CN1CCC(CCC(=O)Nc2ccccc2Cl)CC1`: 9.72%. With `CCn1cc(C(=O)N2CCCC(c3nccs3)C2)cn1` (configuration not stated) the figure was 56%; with `COc1ccccc1N1CCC(NCc2c(C)noc2C)C1` (configuration not stated), 1.94%; with `CNc1nc(C(=O)NCC2CCOc3ccccc3C2)cs1` (configuration not stated), 53.3%. The same measure for `CCn1ccnc1CN1CCN(C(C)C(=O)N2CCCCCC2)CC1` (configuration not stated): 30.6%; for `O=C(CCc1nnc(-c2ccccc2)o1)N1CCCC1c1ccc[nH]1` (configuration not stated): -14.9%.

Turning to `COc1cccc(CC(=O)N2CCC(c3ccn4nccc4n3)CC2)c1`, the INHIBITION is 23.9%.

As to `COc1cc(N(C)Cc2noc(CC(C)C)n2)ncn1`, the INHIBITION is given as 43%.

Turning to `O=C(NCc1ccoc1)Nc1cc(C(F)(F)F)c[nH]c1=O`, the INHIBITION is -45.5%.

On to `CCCC1COCCN1Cc1ccc(NC(C)=O)cc1` (configuration not stated), for which the INHIBITION stood at -30%. With `COCc1nc(C2CCN(Cc3nccn3C)CC2)no1` the figure was -11.7%; with `CCc1cnc(N2C[C@H](OCc3csc(C)n3)[C@H]3COC[C@H]32)nc1`, 40.8%. With `Cc1noc(-c2ccc(N3CCC(C(=O)N4CCCC4)CC3)nc2)n1` the figure was 76.7%; with `COc1cc(-c2nc(CN(CCO)CCO)c(C)o2)ccc1F`, 22.5%; with `O=C(c1ccc(-c2ccc(O)nc2)s1)N1CCCCC1`, -69.6%. The same measure for `O=C(NC1CCN(c2ccccc2OC(F)F)C1)c1cccnc1` (configuration not stated): 27.5%; for `O=C([C@@H]1CC[C@@H]2[C@@H](CCN2Cc2cccc(F)c2)O1)N1CCCCO1`: -7.48%; for `Cc1nc2[nH]cnc(NCCN3CCOCC3)c-2n1`: 36.8%. For `c1cnnc(N2CCCC(NCc3cn4ccccc4n3)C2)c1` (configuration not stated), the INHIBITION stood at 27.9%. With `CN(C(=O)CNc1ccc(C#N)cc1)C1CCCCC1` the figure was -87.7%; with `c1cc(NCc2ccncc2)nc(C2CCCNC2)c1` (configuration not stated), 18.4%; with `CCN(C)CC1CCN(C(=O)Nc2ccc(C)cc2)C1` (configuration not stated), -45.4%. The same measure for `O=C(c1ccnc(C2CCNCC2)c1)N1CCCC1`: 7.43%; for `CN1[C@@H](c2ccccc2)[C@@H](C(=O)NCC2CCOCC2)C[C@@]1(C)C(=O)O`: 41.5%; for `Cc1cccc(OC2(C(=O)O)CCN(C(=O)CCc3ccco3)CC2)c1`: 16.6%. As for `CCN(CC)c1nc2ccsc2c(=O)n1CCC(=O)NC1CCCC1`, the INHIBITION worked out at 58.4%.
